Many of the other results were omitted from the sample, so hits are more common in it than they were.
Cycloheximide cs: counter-screen hit for Shiga toxin inhibitors, cycloheximide; cell reporter, cycloheximide protein synthesis inhibition counterscreen; hit rate 12% among 300,000; max response, %; in the data active means max response mostly above about 13%, no sharp cut-off; inactive means mostly below about 14%; further: read at 38.3 µM for the half of the compounds with a filed dose; 0% is about no effect
Tb PYK inh: blocks Trypanosoma brucei pyruvate kinase; Q57TT1; Potency, µM (doses to about 76.8 µM), inactives show at the highest dose activity, negative = inhibition, most hits filed as inhibitors; AID 624173; hit rate 0.12% among 410,000; TbPYK enzyme, Kinase-Glo Plus ATP luminescence, 45 min; further: potency means the concentration at half of the fitted maximal effect; on the % scale 0 is the no-effect control and ±100 the full control effect; nearly all actives have a fitted effect of over 50% in size
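ADP (130 uM final) triggers the TbPYK reaction after compound addition; incubation is 45 min at room temperature. Kinase-Glo Plus is then added and luminescence imaged. Normalized data are fitted to concentration-effect curves.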
LmPK inh: inhibitors of Leishmania mexicana pyruvate kinase; purified LmPK, Kinase-Glo ATP luminescence, 1 h; Potency, µM (top dose mostly 57.5 µM), for inactives: top-dose activity change, negative = inhibition, usual class: inhibitors; AID 1721; Q27686; hit rate 0.37% among 290,000; further: potency means the concentration at half of the fitted maximal effect; on the % scale 0 is the no-effect control and ±100 the full control effect
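0.1 nM LmPK, 0.5 mM PEP, 0.1 mM ADP; 50 mM imidazole pH 7.2, 7 mM MgCl2, 50 mM KCl; 1 h RT. Kinase-Glo luminescence readout, normalized to no-enzyme (full inhibition) and uninhibited wells.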
RE007 growth inh: less growth of the S. pombe RE007 Vpr strain; Potency, µM (top dose mostly 92.2 µM), inactives show at the highest dose activity change, negative = less growth, actives largely listed as inhibitors; S. pombe RE007 Vpr strain, BacTiter-Glo ATP luminescence, 24 h; hit rate 0.21% among 360,000; active means well fitted falling curve with a large enough effect; inconclusive means small, poorly fitted or top-dose-only effect; inactive means no such curve, though single readings can be large or run the other way; further: potency means the concentration at half of the fitted maximal effect; on the % scale 0 is the no-effect control and ±100 the full control effect; nearly all actives have a fitted effect of over 50% in size
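Fission yeast RE007 carrying one integrated HIV-1 vpr copy, seeded at OD 0.01 in PMG+AL medium with 23 nL pinned compound. Grown 24 h at 30 degrees; viability read by BacTiter-Glo luminescence after 5 min.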
Shiga inhibitor: blocks Shiga toxin action in Vero cells; Vero cells, Shiga toxin protein synthesis inhibition reporter; inhibition, % at 38.7 µM; hit rate 9.2% among 290,000; in the data active means inhibition mostly above about 28%, no sharp cut-off; inactive means mostly below about 43%; further: 0% is about no effect
FBPA Giardia inh: inhibitors of Giardia lamblia fructose-1,6-bisphosphate aldolase. A8B2U2. purified Giardia FBPA. Potency, µM (highest dose often 59.6 µM), inactives show at the highest dose activity, negative = inhibition, actives largely listed as inhibitors. hit rate 0.71% among 290,000. AID 2451; further: potency means the concentration at half of the fitted maximal effect; on the % scale 0 is the no-effect control and ±100 the full control effect; nearly all actives have a fitted effect of over 55% in size
Target sequence (A8B2U2 whole entry, looked up): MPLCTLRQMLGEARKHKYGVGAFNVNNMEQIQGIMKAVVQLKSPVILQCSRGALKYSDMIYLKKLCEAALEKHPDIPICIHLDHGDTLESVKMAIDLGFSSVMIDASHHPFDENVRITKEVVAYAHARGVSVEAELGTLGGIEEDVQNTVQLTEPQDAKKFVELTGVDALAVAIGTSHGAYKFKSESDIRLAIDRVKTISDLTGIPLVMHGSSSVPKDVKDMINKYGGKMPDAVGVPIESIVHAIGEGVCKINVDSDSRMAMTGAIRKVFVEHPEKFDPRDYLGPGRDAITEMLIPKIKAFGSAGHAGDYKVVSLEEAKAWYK
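Giardia FBPA (40 nM reagent) was preincubated 10 min at RT with compound (up to 57.5 uM final), then substrate plus GAPDH/TPI/NAD/arsenate coupling system with diaphorase/resazurin was added; resorufin fluorescence (525/598 nm) was read after 20 min.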
* marks the source's active call; other numbers are inactive results; [ ] = remark or other dose. Unless noted, the call rests on the fitted dose curve; in most records, active means well fitted curve in the direction sought with a large enough effect; inconclusive means small, poorly fitted or top-dose-only effect, or another doubt; inactive means no such curve, though single readings can be large; an effect the other way counts as inactive or inconclusive.

What do the screens show for `O=C(Nc1ccccc1Cl)c1ccc2nccnc2c1`?
Cycloheximide cs: 25*; Tb PYK inh: -3%; LmPK inh: -11%; RE007 growth inh: -17%; Shiga inhibitor: 67*; FBPA Giardia inh: -4%

How did O=C1/C(=C/c2ccncc2)SC(=S)N1Nc1ccccc1 do in these assays?
Cycloheximide cs: 11; Tb PYK inh: -14%; LmPK inh: -13%; RE007 growth inh: 26%; Shiga inhibitor: 5; FBPA Giardia inh: -24%

Results for CCc1ccc(-c2ccc(SCc3ccccn3)nn2)cc1 ?
Cycloheximide cs: 41*; Tb PYK inh: -1%; LmPK inh: -5%[11.5 µM]; RE007 growth inh: 16%; Shiga inhibitor: 103*; FBPA Giardia inh: 0%

What do the screens show for `CCCCOC(=O)Nc1cccc(Cl)c1C`?
Cycloheximide cs: 22*; Tb PYK inh: -7%; LmPK inh: 6%; RE007 growth inh: -2%; Shiga inhibitor: 87*; FBPA Giardia inh: 6%

How did Oc1ccc(/C=N/Nc2nc(-c3cccnc3)nc3ccccc23)c(O)c1 do in these assays?
Cycloheximide cs: 53*; Tb PYK inh: 12%; LmPK inh: -17%; RE007 growth inh: -2%; Shiga inhibitor: 41*; FBPA Giardia inh: -2%

Results for N=C1c2ccccc2CN1CC(=O)c1ccccc1 ?
Cycloheximide cs: 41*; Tb PYK inh: -11%; LmPK inh: -21%; RE007 growth inh: -2%; Shiga inhibitor: 40*; FBPA Giardia inh: -1%

How did CCOc1ccc(C(c2c(NC(=O)c3ccccc3)sc(C)c2C)N2CCN(CCO)CC2)cc1 (configuration not stated) do in these assays?
Cycloheximide cs: 16*; Tb PYK inh: -7%; LmPK inh: 5%; RE007 growth inh: 55%; Shiga inhibitor: 20; FBPA Giardia inh: 3%

How did C=CC1=C2C=C(C3CC3)N(c3ccc(OC)cc3)C=C2C(=O)C(C)(OC(=O)c2ccco2)C1=O (configuration not stated) do in these assays?
LmPK inh: 7%[11.5 µM]; FBPA Giardia inh: -25%[12.9 µM]

What do the screens show for `Cc1cc2c(c(=O)n1-c1ccccc1)C1O[C@](c3ccsc3)(Cc3ccccc31)O2`?
Cycloheximide cs: 11; LmPK inh: -1%[11.5 µM]; Shiga inhibitor: inactive; FBPA Giardia inh: 0%[12.9 µM]

What do the screens show for `CCOc1ccc(C(=O)CSc2nnc(C3CC3)n2C)cc1`?
Cycloheximide cs: 14*; Tb PYK inh: -9%; LmPK inh: 1%; RE007 growth inh: 32%; Shiga inhibitor: 37*; FBPA Giardia inh: 2%

Results for CN1CCN(C(=O)C2CC(c3ccc(F)cc3)=NO2)CC1 (configuration not stated) ?
Cycloheximide cs: 15; Tb PYK inh: -5%; LmPK inh: 13%; RE007 growth inh: 9%; Shiga inhibitor: 34; FBPA Giardia inh: -2%

What do the screens show for `COC(=O)Cn1c(=O)c2cccn2c2cccnc21`?
Tb PYK inh: 4%

How did Cc1cccc(NC(=O)CNC(=O)c2ccco2)n1 do in these assays?
Tb PYK inh: -1%; RE007 growth inh: 14%

Results for Cc1ccc(N(CC(C)C)S(=O)(=O)c2nnc(NC(=O)c3cccs3)s2)cc1 ?
Tb PYK inh: -4%

What do the screens show for `CCNC(=O)CSc1nnc(-c2cccs2)o1`?
Cycloheximide cs: 11; Tb PYK inh: -5%; LmPK inh: -1%; RE007 growth inh: 7%; Shiga inhibitor: 9; FBPA Giardia inh: 2%

How did CCCCOc1ccc(-c2[nH]ncc2C=O)cc1 do in these assays?
Cycloheximide cs: 37*; Tb PYK inh: 6%; LmPK inh: 1%; RE007 growth inh: 19%; Shiga inhibitor: 117*; FBPA Giardia inh: 2%

What do the screens show for `CC(C)N(C(=O)CSc1nnc(NC(=O)c2ccco2)s1)C(C)C`?
Cycloheximide cs: -1; Tb PYK inh: 2%; LmPK inh: 2%; RE007 growth inh: 3%; Shiga inhibitor: -6; FBPA Giardia inh: 18%

What do the screens show for `Cc1cc(C(=O)NC2CC(C)(C)Cc3c2cnn3-c2ccc(F)cc2)no1` (configuration not stated)?
Cycloheximide cs: 18; Tb PYK inh: 2%; LmPK inh: -1%; RE007 growth inh: 2%; Shiga inhibitor: 37*

Bioassay records: PubChem, National Center for Advancing Translational Sciences (NCATS)
